High-throughput results: PubChem BioAssay, National Center for Advancing Translational Sciences (NCATS)
VACV Venus inh = qHTS for Stage-Specific Inhibitors of Vaccinia Orthopoxvirus: Venus Reporter Primary qHTS. Vaccinia virus Venus reporter expression, fluorescence. Potency, µM (doses to about 36.5 µM), for the others: top-dose activity change, negative = inhibition, actives largely listed as inhibitors. 330,000 tested, 0.46% active. AID 720580, 2013; calls by dose curve; tested in A549 cells; note: potency is the fitted concentration of half-maximal effect; nearly all actives have a fitted effect of over 30% in size
LASV entry inh = qHTS for Inhibitors of binding or entry into cells for Lassa Virus; Potency, µM (doses to about 37.9 µM), for inactives: at the highest dose activity change, negative = inhibition, hits mostly inhibitors; 300,000 tested, 1.2% active; AID 540256, 2011; Lassa virus pseudotype entry inhibition, cell reporter; calls by dose curve; tested in HEK293 cells; note: potency is the fitted concentration of half-maximal effect; nearly all actives have a fitted effect of over 50% in size
Vaccinia mCherry = qHTS for Stage-Specific Inhibitors of Vaccinia Orthopoxvirus: mCherry Reporter Primary qHTS; Potency, µM (highest dose often 36.5 µM), for inactives: at the highest dose activity change, negative = inhibition, usual class: inhibitors; Vaccinia virus mCherry reporter infection, fluorescence; 310,000 tested, 0.63% active; AID 720579, 2013; calls by dose curve; tested in A549 cells; note: potency is the fitted concentration of half-maximal effect; nearly all actives have a fitted effect of over 35% in size
HCMV inh = qHTS Assay for inhibitors of the human cytomegalovirus (HCMV). HFF cells, HCMV-luciferase reporter, 72 h; hits give low values. activity change, negative = inhibition, % at 57.5 µM. 410,000 tested, 4.5% active. AID 1259415, 2018; in the data active = activity change below about -60%; inconclusive = no clear call, values can overlap the other calls; inactive = above about -39%
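Screen run at 2 compound doses on HFFs infected with reporter HCMV, MOI 1 PFU/cell. Luciferase activity from cell lysates at 72 h post infection gave inhibition relative to buffer-only and Salinomycin wells.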
FMDV inh = High Throughput Screening for Foot and Mouth Disease Virus Antivirals. FMDV antiviral cell-based qHTS. Potency, µM (top dose mostly 57.9 µM), inactives show at the highest dose activity change, negative = inhibition, actives largely listed as inhibitors. 410,000 tested, 1.2% active. AID 1159524, 2015; calls by dose curve; tested in HEK293T cells; note: read-out not given here; potency is the fitted concentration of half-maximal effect; nearly all actives have a fitted effect of over 45% in size
MARV entry inh = qHTS for inhibitors of binding or entry into cells for Marburg Virus | Marburg virus pseudotyped entry inhibition, cell reporter | 300,000 tested, 1.8% active | Potency, µM (highest dose often 37.8 µM), without a hit: at the top dose activity change, negative = inhibition, actives largely listed as inhibitors; calls by dose curve; tested in HEK293 cells; note: potency is the fitted concentration of half-maximal effect
* hit, by the source's call; i = inactive; ? = inconclusive; nt = no result given; ! = not active in a repeat; [ ] = remark or other dose. Shown are actives, neighbours in structure and some others; about 6.5% of the full set was active somewhere. % is set by controls: 0 for no effect and ±100 for the full control effect.

SMILES	VACV Venus inh	LASV entry inh	Vaccinia mCherry	HCMV inh	FMDV inh	MARV entry inh
COC(=O)c1cn([C@@H]2C[C@@H](C(=O)Nc3cccc(SC)c3)N(C3CCCC3)C2)nn1	-1.0%	nt	-7.2%	nt	-13.3%	nt
Clc1ccccc1-c1nc(-c2ccccc2)n[nH]1	nt	?	nt	73.9	27.4%	7.5%
Cc1cc(C(=O)N/N=C/c2cccc(OC(=O)c3cccc(Br)c3)c2)n[nH]1	nt	nt	nt	-71.2*	23.2%	nt
CCCCNc1c(-c2ccc(OC)c(SC(C)CC)c2)nc2cc(C)ccn12 (configuration not stated)	?	nt	25.1µM*	-79.2*!	28.2µM*	nt
Oc1cccc(C=NNc2ccccn2)c1	-10.0%	?	-8.4%	64.6	36.9%	-0.6%
Cc1ccn2c(=S)[nH]nc2c1	0.3%	nt	i	-66.5*	-10.6%	nt
CC1CC(C)CN(CCCSc2ccccc2)C1 (configuration not stated)	-15.3%	?	-23.0%	-4.1	-1.7%	2.91µM*
CSc1ccc(CNc2cccc3ccccc23)cc1	19.6%	?	-6.1%	-63.7*	nt	?
COc1ccc(CCNC(=O)c2c(C)nn(-c3ccccc3)c2Cl)cc1OC	-12.5%	?	9.2%	-27.8	?	-6.2%[46.1 µM]
CN1CCCN(C(=O)CSc2nc3cccnc3n2C)CC1	nt	nt	nt	7.8	nt	nt
COc1ccc(/C=N\NC(=O)c2cccc([N+](=O)[O-])c2)cc1Cn1cc([N+](=O)[O-])cn1	nt	nt	nt	-34.8	nt	nt
COc1ccc(Cc2noc(-c3ccccc3)n2)cc1OC	-25.7%	nt	i	?	-20.0%	nt
O=C(N/N=C/c1ccccc1O)C1CC(=O)N(c2ccc(F)cc2)C1 (configuration not stated)	?	?	14.1µM*	17.1	5.6%	?
Cc1cc(C)n(-c2ccc(C(=O)Nc3cccc(S(=O)(=O)N(C)C)c3)cc2)n1	-26.2%	?	-17.2%	-95.6*	22.4µM*	?
Cc1cccc(-c2nnc3n2N=C(c2ccccc2)CS3)c1	nt	-23.6%	nt	?	-14.4%	-21.5%
CCSc1nnc2c(n1)OC(c1sccc1C)N(C(C)=O)c1ccccc1-2 (configuration not stated)	-16.1%	-14.2%[46.1 µM]	-20.6%	-60.1*	-15.6%	0.4%[46.1 µM]
CN(C)CCCN(C(=O)c1ccc(S(=O)(=O)N(C)C)cc1)c1nc2cc3c(cc2s1)OCO3	-8.5%	-6.7%[46.1 µM]	-14.6%	-15.1	-3.6%	?
Cc1ccc(C)c(S(=O)(=O)c2nnn3c2nc(NC2CCCC2)c2sccc23)c1	?	?	?	-106.6*	?	nt
Cn1c(NCc2ccccc2)nc2cc(-c3ccccc3)sc2c1=O	-4.9%	nt	14.9%	-3.7	10.6%	nt
COc1ccc(N2CCN(C(CNC(=O)C(=O)NCCc3ccccc3)c3cccnc3)CC2)cc1 (configuration not stated)	-20.3%	?	-14.1%	-16.9	-24.1%	nt
COc1ccc(-n2c(C)cc(C(=O)COc3ccc(C)nc3[N+](=O)[O-])c2C)cc1	-4.5%	-28.2%	-6.3%	-90.0*	?	-32.6%
O=C1NCN(c2ccccc2)C12CCNCC2	nt	0.0%	nt	20.8	?	0.1%
O=C1c2ccccc2/C(=C\c2ccc3[nH]ccc3c2)N1c1ccccc1	-29.7%	nt	?	-66.5*	24.3%	nt
COc1cccc(/C=N/Nc2ncnc(Cl)c2N)c1O	5.01µM*	3.66µM*	3.55µM*	-97.1*	-9.8%	2.51µM*
O=C(c1ccccc1)c1nc[nH]c1C(=O)Nc1ccccc1	-12.8%	?	nt	-65.2*	4.4%	-25.8%
SMILES	VACV Venus inh	LASV entry inh	Vaccinia mCherry	HCMV inh	FMDV inh	MARV entry inh
COc1ccccc1/C=C/C(C)=O	-6.1%	?	-7.1%	?	?	?
CCCCc1nc2ccccc2n1CC(=O)N(COCC)c1c(C)cccc1CC	-10.0%	?	24.2%	?	?	?
CC1(C)CC[C@]2(C(=O)O[C@@H]3O[C@H](CO)[C@@H](O)[C@H](O)[C@H]3O)CC[C@]3(C)C(=CCC4[C@@]5(C)CC[C@H](O[C@@H]6O[C@H](C(=O)O)[C@@H](O[C@H]7OC[C@@H](O)[C@@H](O)[C@@H]7O)[C@H](O)[C@H]6O)C(C)(C)C5CC[C@]43C)[C@@H]2C1 (some centres not stated)	-3.1%	nt	i	27.5	-14.7%	nt
Cc1cc2c(c(=O)n1Cc1ccccc1)[C@H]1O[C@](CCCCN3C(=O)c4ccccc4C3=O)(Cc3cc(C#N)ccc31)O2	nt	nt	nt	nt	nt	7.7%[14.2 µM]
C=CCn1cc(C(=O)NCc2cccnc2)c(=O)c2cc(S(=O)(=O)N(CC)CC)ccc21	-10.4%	nt	-15.9%	-60.9*	-10.9%	nt
CCN(CC)C(=O)c1cccc(-c2csc(C(O)c3cccc(Cl)c3)n2)c1 (configuration not stated)	-10.9%	nt	i	?	28.2µM*	nt
CC(C)(C)c1ccc(OCC(=O)O)cc1	nt	10.4%	nt	-28.5	17.7%	?
CCOC(=O)CC1c2cc(OCC)c(OCC)cc2CCN1C(=O)Nc1cccc(Cl)c1 (configuration not stated)	-6.1%	0.8%[46.1 µM]	-9.1%	-17.2	-13.4%	nt
COc1ccc(NC(=O)CCOc2cc(C)ccc2C)cc1S(=O)(=O)N1CCCCC1	?	?	?	-61.9*	?	?
COCCCNCCCOc1ccc(C)cc1Br	1.7%	?	-5.4%	-63.0*	-7.8%	?
COCCNc1nc(-c2cc3ccccc3o2)cs1	-17.8%	3.98µM*	-22.9%	84.2	0.0%	?
Nc1ncc(Br)nc1NC1CCOCC1	nt	nt	nt	43.8	nt	nt
[O-]/[N+](=C\c1ccncc1)c1ccccc1	0.0%	18.3%	-6.4%	-13.3	24.4%	1.9%
Cc1ccc(-c2noc(-c3ccc(NCC4CCCO4)c([N+](=O)[O-])c3)n2)cc1 (configuration not stated)	2.7%	5.5%[46.1 µM]	-12.6%	16.7	-1.6%	26.5%[46.1 µM]
Cc1ccccc1-c1nc(CN2CCC(C(=O)NCc3ccccc3Cl)CC2)c(C)o1	-13.2%	0.5%[46.1 µM]	-12.8%	12.6	-19.5%	7.6%[46.1 µM]
COc1ccc2nc(N/C(N)=N/C(=S)Nc3cccc(C)c3)nc(C)c2c1	-14.1%	-16.8%	nt	-7.1	-2.0%	?
O=C(Nc1ccc2c3c(cccc13)CC2)c1ccccc1	-3.4%	nt	i	-3.2	47.7%	nt
O=C(COc1ccc(C(=O)c2ccc(F)cc2)cc1)NCc1ccc(F)cc1	-25.7%	?	?	-77.7*	-27.9%	-24.5%
COC(=O)[C@]1(C)CC[C@@]2(C)CC[C@@]3(C)C4=CC=C5C(=CC(=O)C(O)=C5C)[C@@]4(C)CC[C@@]3(C)C2C1 (some centres not stated)	-26.6%	nt	-17.2%	nt	10µM*	nt
CC(C)(C)c1ccc(-c2noc(CCC(=O)Nc3cccc(Cl)c3)n2)cc1	-5.7%	-21.6%[46.1 µM]	-0.1%	-89.4*	-65.0%	?
